Most compounds without a hit are left out; they make up all but 7.3% or so of the library.
VACV Venus inh: vaccinia inhibition (Venus reporter) | AID 720580 | actives 0.46% (n = 330,000) | Potency, µM (titrated, usually from 36.5 µM), without a hit: at the highest dose activity change, negative = inhibition, hits mostly inhibitors | Vaccinia virus Venus reporter expression, fluorescence; calls by dose curve; tested in A549 cells; also: potency is read from the fitted curve at half-maximal effect; nearly all actives have a fitted effect of over 30% in size
HCMV antiviral: human cytomegalovirus inhibition; AID 1259415; actives 4.5% (n = 410,000); HFF cells, HCMV-luciferase reporter, 72 h; hits give low values; activity change, negative = inhibition, % at 57.5 µM; in the data active = activity change below about -60%; inconclusive = no clear call, values can overlap the other calls; inactive = above about -39%
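Screen run at 2 compound doses on HFFs infected with reporter HCMV, MOI 1 PFU/cell. Luciferase activity from cell lysates at 72 h post infection gave inhibition relative to buffer-only and Salinomycin wells.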
FMDV inh: foot and mouth disease virus antiviral activity; FMDV antiviral cell-based qHTS; Potency, µM (doses to about 57.9 µM), for inactives: at the highest dose activity change, negative = inhibition, hits mostly inhibitors; actives 1.2% (n = 410,000); AID 1159524; calls by dose curve; tested in HEK293T cells; also: read-out not given here; potency is read from the fitted curve at half-maximal effect; nearly all actives have a fitted effect of over 45% in size
HCV inh: HCV inhibition. Huh7.5.1 HCVcc-Cre infection, luciferase reporter, 44 h. actives 3.4% (n = 340,000). Potency, µM (series often up to 41.8 µM), without a hit: top-dose activity change, negative = inhibition, most hits filed as inhibitors; active = well fitted inhibition curve with a large enough effect; inconclusive = small, poorly fitted or top-dose-only effect, or another doubt; inactive = no such curve, though single readings can be large or run the other way; also: potency is read from the fitted curve at half-maximal effect
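Cells (1,000/well) were plated 4 h before compound, then infected with HCVcc-Cre virus (~0.5 moi). After 44 h further culture, infection was read as luciferase luminescence following a 15 min substrate incubation at room temperature.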
Vaccinia mCherry: vaccinia inhibition (mCherry reporter) | Vaccinia virus mCherry reporter infection, fluorescence | Potency, µM (highest dose often 36.5 µM), for inactives: top-dose activity change, negative = inhibition, most hits filed as inhibitors | actives 0.63% (n = 310,000); calls by dose curve; tested in A549 cells; also: potency is read from the fitted curve at half-maximal effect; nearly all actives have a fitted effect of over 35% in size
* = called active by the depositor; i = inactive; ? = inconclusive; nt = not tested or not shown; [ ] = another dose, or the depositor's remark. % is scaled to controls: 0 for no effect and ±100 for the full control effect.

SMILES | VACV Venus inh | HCMV antiviral | FMDV inh | HCV inh | Vaccinia mCherry
O=C(Nc1ccc(C(=O)N2CCCc3ccccc32)cc1)c1cccs1 | -14% | 43 | -5% | -25% | i
CC1CCCN(CCCNC(=O)c2ccc(NC(=O)C3=CSCCO3)cc2)C1 (centres undefined) | nt | -15 | -6% | 8% | nt
Cc1cccc(/C=C2/Sc3ccc(C(=O)NCCN4CCCC4)cc3NC2=O)c1 | nt | ? | -22% | ? | nt
O=C(C[n+]1ccccc1)c1ccc(O)c(O)c1 | -7% | nt | nt | nt | ?
CCN(Cc1ccncc1)C(=O)C1CCN(S(=O)(=O)c2cccs2)CC1 | nt | -107* | 10% | 8% | nt
Cc1cc(NC(=O)c2ccccc2F)n(-c2nc3ccccc3[nH]2)n1 | nt | 0 | 5% | ? | nt
Cc1ccc2c(c1)c(C)cc[n+]2Cc1ccccc1 | -28% | -96* | ? | ? | ?
Cc1ccccc1C(=O)OCc1cc(=O)n2nc(C(C)C)sc2n1 | -8%[7.34 µM] | -1 | 36% | nt | -10%[7.34 µM]
Cc1nn(Cc2ccc(F)cc2)c2sc(C(=O)Nc3ccc(N4CCOCC4)cc3N3CCOCC3)cc12 | ? | -67* | 0% | ? | ?
Clc1cccc(Nc2ncnc3ccc(Br)cc23)c1 | ? | -62* | nt | ? | -10%
c1nc(N2CCCCC2)c2[nH]cnc2n1 | -13% | -71* | 5% | -2% | -2%
Cc1cc(C)cc(-n2ncc3c2CCCC3NC(=O)c2cc(C)n(C)n2)c1 (centres undefined) | nt | -36 | -9% | ? | nt
O=C1Nc2ccccc2/C1=C/C(=O)c1cccs1 | -17% | -95* | 22µM* | ? | -5%
COCCNC(=O)C1CCC(CNS(=O)(=O)c2ccc3c(c2)CC(C)N3C(C)=O)CC1 (centres undefined) | -4% | -9 | -3% | nt | -6%
CC(=O)c1cn(CC(=O)Nc2ccccc2Cl)c2ccccc12 | nt | -38 | ? | 11µM* | nt
CCOc1ccc2c(c1)sc1nc(=O)n(-c3ccc(Cl)c(Cl)c3)c(=O)n12 | 2% | -16 | -11% | nt | 2%
COCC1CCCN(Cc2ccc3c(c2)CN(C(=O)c2ccc(OC)nc2OC)CCO3)C1 (centres undefined) | 6% | nt | 2% | nt | -7%
CCCCc1c(-c2ccccc2F)ncn1CCc1ccccc1OC | 1% | ? | ? | nt | -8%
CCCn1c(N)c(C(=O)CSc2nc3ncc(Cl)cc3[nH]2)c(=O)n(C)c1=O | nt | -26 | ? | -16% | nt
Cc1cccc(NC(=O)c2nc[nH]c2C(=O)N[C@H](C)c2ccccc2)c1 | ? | -2 | -25% | ? | 28µM*
CC(CNC(=O)Cn1ncc2c3ccccc3n(Cc3cccc(Cl)c3)c2c1=O)c1ccccc1 (centres undefined) | -26% | -23 | 50% | nt | -20%
COc1ccc(N/C=C/C(=O)c2ccccc2)cc1 | nt | 57 | -80% | -7% | nt
COc1cc(NC(=O)Cn2ncc(Cl)c(Cl)c2=O)c(C)cc1[N+](=O)[O-] | ? | -96* | 13µM* | ? | ?
Cc1cc(C(=O)Nc2ccc(Cl)cc2)c(C)n1-c1ccccc1 | -15% | -93* | ? | -23% | -13%
Cc1ccc2c(c1)Oc1ccc(NC(=O)CCl)cc1C(=O)N2 | -21% | -88* | 14µM* | ? | -27%
SMILES | VACV Venus inh | HCMV antiviral | FMDV inh | HCV inh | Vaccinia mCherry
O=C(CCC1CCCN(C(=O)CCN2CCCCC2=O)C1)NCc1ccccc1F (centres undefined) | -9% | -105* | 8% | 9% | i
CCOC(=O)C1CCCN(c2nc(C)nc3c2oc2ccccc23)C1 (centres undefined) | nt | 3 | 22µM* | -13% | nt
COc1ccc(C)cc1NC(=O)COc1cc(=O)n(C)c2ccccc12 | -14% | -16 | -18% | nt | -9%
Cc1ccc(Nc2nc(-c3cccnc3)nc3ccccc23)cc1 | ? | -69* | -19% | 1.1µM* | -6%
COC(=O)C[C@H]1C[C@H]2c3cc(NC(=O)Cc4ccncc4)ccc3O[C@H]2[C@@H](CO)O1 | -15% | -15 | -23% | nt | -14%
CCN(CC)C(=O)c1oc2ccc(S(=O)(=O)N3CCCCCC3)cc2c1C | -16% | ? | ? | 25µM* | -1%
Cc1cc(NC(=O)c2c(F)cccc2F)n(-c2nc3ccccc3[nH]2)n1 | nt | -89* | ? | 35µM* | nt
Cc1nnc(Nc2ccccn2)c2ccccc12 | 9% | -60* | 20% | 14% | -8%
O=C(COC(=O)c1ccc(Cl)c(S(=O)(=O)N2CCCCC2)c1)NC1CCCCC1 | -10% | -11 | -25% | nt | -16%
